“And” between values parts separate entries of the source, which are not always exact repeats. Identical values can stand only once. Records with an inconclusive call do not appear. The source made the active and inactive calls. Unless noted, the call rests on the fitted dose curve; in most records, active means well fitted curve in the direction sought with a large enough effect in the repeat runs; inconclusive means weak or mixed curves; inactive means no such curve, though single readings can be large; an effect the other way counts as inactive or inconclusive.
Legend:
[1] = qHTS assay to identify small molecule antagonists of the glucocorticoid receptor (GR) signaling pathway - cell viability counter screen (AID 720693); further: nearly all actives have a fitted effect of over 55% in size; further: potency means the concentration at half of the fitted maximal effect
[2] = qHTS assay for identifying genotoxic compounds that show differential cytotoxicity against isogenic chicken DT40 cell lines with known DNA damage response pathways - wild type cell line (AID 743012); further: nearly all actives have a fitted effect of over 60% in size; further: potency means the concentration at half of the fitted maximal effect
Method in brief: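 First, wild type DT40 cells were plated at 300 per well and equilibrated about 0.5 h at 37 C/5% CO2. Next, compounds in DMSO were added and exposure lasted 40 h. Finally, CellTiter-Glo was added for 30 min at room temperature and luminescence recorded.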

[3] = qHTS assay for identifying genotoxic compounds that show differential cytotoxicity against isogenic chicken DT40 cell lines with known DNA damage response pathways - Rev3 mutant cell line (AID 743014); further: nearly all actives have a fitted effect of over 55% in size; further: potency means the concentration at half of the fitted maximal effect
[4] = qHTS assay for identifying genotoxic compounds that show differential cytotoxicity against isogenic chicken DT40 cell lines with known DNA damage response pathways - Rad54/Ku70 mutant cell line (AID 743015); further: nearly all actives have a fitted effect of over 60% in size; further: potency means the concentration at half of the fitted maximal effect
[5] = target: Androgen receptor (Homo sapiens) (UniProt P10275); test: qHTS assay to identify small molecule antagonists of the androgen receptor (AR) signaling pathway (AID 743035; active means well fitted inhibition curve with a large enough effect in the signal ratio in the repeat runs, not every such curve was filed as active; the % refers to the signal ratio; further: potency means the concentration at half of the fitted maximal effect)
Method in brief: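 Beta-lactamase FRET read (2 h RT incubation with LiveBLAzer B/G) following 16 h of compound plus R1881 treatment of AR-UAS-bla HEK293 cells, which had been pre-incubated 4 h at 37C.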

[6] = target: Androgen receptor (Homo sapiens) (UniProt P10275); test: qHTS assay to identify small molecule agonists of the androgen receptor (AR) signaling pathway using the MDA cell line (AID 743040; further: nearly all actives have a fitted effect of over 20% in size)
Method in brief: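 MDA-kb2 breast carcinoma cells stably carrying an MMTV-driven luciferase reporter (AR- and GR-responsive) were seeded and held 5 h at 37C, 0% CO2, then exposed to compounds in DMSO for 16 h. Luminescence was read 30 min after ONE-Glo addition.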

[7] = qHTS assay to identify small molecule antagonists of the androgen receptor (AR) signaling pathway using the MDA cell line - cell viability counter screen (AID 743041; further: nearly all actives have a fitted effect of over 45% in size; further: potency means the concentration at half of the fitted maximal effect)
Method in brief: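 MDA-kb2 AR-luc human breast carcinoma cells (MMTV-luciferase, AR/GR responsive) were treated with compounds plus R1881 agonist for 16 h at 37 °C. Viability was read as CellTiter-Fluor fluorescence in the same wells as the reporter assay.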

[8] = target: Androgen receptor (Homo sapiens) (UniProt P10275); test: qHTS assay to identify small molecule antagonists of the androgen receptor (AR) signaling pathway using the MDA cell line (AID 743042; further: nearly all actives have a fitted effect of over 55% in size)
Method in brief: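 MDA-kb2 cells (human breast carcinoma, stably carrying an MMTV-luciferase reporter responsive to AR and GR) were plated at 3,000 cells/well and preincubated 5 hr at 37C, then given compound plus R1881 agonist for 16 h. ONE-Glo luminescence was read.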

[9] = qHTS assay to identify small molecule antagonists of the androgen receptor (AR) signaling pathway - cell viability counter screen (AID 743033; further: nearly all actives have a fitted effect of over 45% in size; further: potency means the concentration at half of the fitted maximal effect)

Measured: Potency

Chain of Androgen receptor (Homo sapiens) (P10275 whole entry, looked up): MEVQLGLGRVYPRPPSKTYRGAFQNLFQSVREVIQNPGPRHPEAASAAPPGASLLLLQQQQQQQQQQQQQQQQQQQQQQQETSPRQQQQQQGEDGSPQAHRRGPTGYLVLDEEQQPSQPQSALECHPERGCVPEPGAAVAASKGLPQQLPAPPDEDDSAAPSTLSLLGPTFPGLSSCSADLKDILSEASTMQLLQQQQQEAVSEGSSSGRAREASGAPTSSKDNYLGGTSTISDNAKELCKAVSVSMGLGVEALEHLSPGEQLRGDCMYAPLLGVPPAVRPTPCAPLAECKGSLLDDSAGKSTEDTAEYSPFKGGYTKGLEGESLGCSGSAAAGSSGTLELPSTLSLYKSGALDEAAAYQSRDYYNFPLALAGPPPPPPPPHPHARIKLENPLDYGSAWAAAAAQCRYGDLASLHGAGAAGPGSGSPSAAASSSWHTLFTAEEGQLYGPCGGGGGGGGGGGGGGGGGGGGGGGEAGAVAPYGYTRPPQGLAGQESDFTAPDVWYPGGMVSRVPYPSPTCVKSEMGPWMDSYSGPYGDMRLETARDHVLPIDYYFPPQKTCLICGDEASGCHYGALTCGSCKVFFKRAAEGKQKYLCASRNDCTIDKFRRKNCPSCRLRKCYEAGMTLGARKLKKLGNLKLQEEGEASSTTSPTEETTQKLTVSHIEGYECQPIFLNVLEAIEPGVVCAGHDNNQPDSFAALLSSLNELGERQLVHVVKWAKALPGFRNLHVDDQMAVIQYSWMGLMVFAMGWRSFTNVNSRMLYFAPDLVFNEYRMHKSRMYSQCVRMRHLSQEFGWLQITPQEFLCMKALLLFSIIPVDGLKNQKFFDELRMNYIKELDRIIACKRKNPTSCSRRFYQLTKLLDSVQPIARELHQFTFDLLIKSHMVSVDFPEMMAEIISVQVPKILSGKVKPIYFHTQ

CCOc1ccc2ccccc2c1C(=O)N[C@@H]1C(=O)N2[C@@H]1SC(C)(C)[C@@H]2C(=O)O
inactive: [1] | [2] | [3] | [4] | [5] | [6] | [7] | [8]

C#C[C@]1(O)CC[C@H]2[C@@H]3[C@H](C)CC4=C(CCC(=O)C4)[C@H]3CC[C@@]21C
inactive: [1] | [9] | [7]
active: [2] 10.6 µM | [3] 29.8 µM | [4] 21.1 µM

CCCCNS(=O)(=O)c1ccc(C)cc1
inactive: [1] | [2] | [3] | [4] | [9] | [7]

COc1cc(C)ccc1O
inactive: [1] | [2] | [3] | [4] | [9] | [7]

CC(C)CCOC(=O)/C=C/c1ccccc1
inactive: [1] | [2] | [3] | [4] | [9] | [7]

C[C@@H](O)[C@H](N)C(=O)O
inactive: [1] | [2] | [3] | [4] | [9] | [7]

CCc1cccc(CC)c1NC(=O)CN(CC(=O)O)CC(=O)O
inactive: [1] | [2] | [3] | [4] | [9] | [7]

C=Cc1cccc(C)c1
inactive: [1] | [2] | [3] | [4] | [9] | [7]

CCCC1CCC(=O)CC1
inactive: [1] | [2] | [3] | [4] | [9] | [7]

CCCCCCCCCCCCCC[N+](C)(C)Cc1ccccc1
active: [1] 21.3 µM and 24.9 µM | [2] 473 nM and 621 nM | [3] 750 nM and 493 nM | [4] 750 nM and 493 nM | [9] 23.9 µM and 7.03 µM | [7] 49.3 µM

CC(CCc1ccccc1)NCC(O)c1ccc(O)c(C(N)=O)c1 (configuration not stated)
inactive: [1] | [2] | [3] | [4] | [9] | [7]

Cc1ccc(C(=O)O)cc1
inactive: [1] | [2] | [3] | [4] | [9] | [7]

COc1cc(/C=C/c2ccccc2)oc(=O)c1
inactive: [1] | [2] | [3] | [4] | [9] | [7]

CCCCCCCCCCCCOCCOCCOCCOCCOCCOCCOCCOCCOCCO
active: [1] 23.9 µM | [2] 2.98 µM | [3] 5.96 µM | [4] 5.96 µM | [7] 8.41 µM
inactive: [9]

CCCC(=O)OC(C)(C)Cc1ccccc1
inactive: [1] | [2] | [3] | [4] | [9] | [7]

Cc1ccc(N/N=c2\c(=O)cc/c(=N\Nc3ccc(S(=O)(=O)O)cc3)c2=O)c(C)c1
inactive: [1] | [2] | [3] | [4] | [9]
active: [7] 27.3 µM

O=[N+]([O-])c1cccc(C(F)(F)F)c1
inactive: [1] | [2] | [3] | [4] | [9] | [7]

CN1CCC[C@@H]1CCO[C@](C)(c1ccccc1)c1ccc(Cl)cc1
active: [2] 9.44 µM | [3] 10.6 µM | [4] 21.1 µM
inactive: [1] | [9] | [7]

CCCCCCCC
inactive: [1] | [2] | [3] | [4] | [9] | [7]

O=C(O)c1cc(N=Nc2ccc([N+](=O)[O-])cc2)ccc1O
inactive: [2] | [3] | [4] | [9]
active: [1] 21.5 µM | [7] 47.7 µM

CN(C)C(=O)COC(=O)Cc1ccc(OC(=O)c2ccc(N=C(N)N)cc2)cc1
inactive: [1] | [2] | [3] | [4] | [9] | [7]

C#C[C@]1(OC(C)=O)CC[C@H]2[C@@H]3CCC4=C/C(=N/O)CC[C@@H]4[C@H]3CC[C@@]21CC
active: [1] 21.3 µM | [2] 9.44 µM | [3] 13.3 µM | [4] 10.6 µM
inactive: [9] | [7]

CC(C)(C)NSc1nc2ccccc2s1
inactive: [1] | [2] | [3] | [4] | [6] | [7] | [8]
active: [5] 55.9 µM

O=C1CCc2ccc(OCCCCN3CCN(c4cccc(Cl)c4Cl)CC3)cc2N1
active: [2] 5.96 µM | [3] 5.31 µM
inactive: [1] | [9] | [7]

CC(=O)Oc1cc2c(s1)CCN(C(C(=O)C1CC1)c1ccccc1F)C2 (configuration not stated)
inactive: [1] | [2] | [3] | [9] | [7]

O=C(/C=C/c1ccc(O)c(O)c1)O[C@@H](C(=O)O)[C@@H](OC(=O)/C=C/c1ccc(O)c(O)c1)C(=O)O
inactive: [1] | [2] | [3] | [9]

C#CC1(O)CC[C@H]2[C@@H]3CCC4=CCCC[C@@H]4[C@H]3CC[C@@]21C (some centres not stated)
active: [2] 11.4 µM and 13.7 µM | [3] 11.4 µM and 7.7 µM
inactive: [1] | [9] | [7]

Cc1cc(=O)oc2cc(O)cc(O)c12
inactive: [1] | [2] | [3] | [9] | [6] | [8]

Reference: PubChem BioAssay (Tox21)
